Records with an inconclusive call do not appear. The source made the active and inactive calls. How the source made its calls: active means hit-call score of the fitted dose curve at least 0.9, where 1 is the maximum; inconclusive means response in the unintended direction; inactive means score below 0.9. Peptide text beside a SMILES is read from it.
molecular target: human Peroxisome Proliferator-activated Receptor delta (PPARd), PPARD (gene 5467) (UniProt Q03181); assay: ATG_PPARd_TRANS: Attagene TRANS-FACTORIAL HepG2 Assay for human Peroxisome Proliferator-activated Receptor delta (PPARd) (AID 2283002)
Sequence (Q03181 whole entry, looked up): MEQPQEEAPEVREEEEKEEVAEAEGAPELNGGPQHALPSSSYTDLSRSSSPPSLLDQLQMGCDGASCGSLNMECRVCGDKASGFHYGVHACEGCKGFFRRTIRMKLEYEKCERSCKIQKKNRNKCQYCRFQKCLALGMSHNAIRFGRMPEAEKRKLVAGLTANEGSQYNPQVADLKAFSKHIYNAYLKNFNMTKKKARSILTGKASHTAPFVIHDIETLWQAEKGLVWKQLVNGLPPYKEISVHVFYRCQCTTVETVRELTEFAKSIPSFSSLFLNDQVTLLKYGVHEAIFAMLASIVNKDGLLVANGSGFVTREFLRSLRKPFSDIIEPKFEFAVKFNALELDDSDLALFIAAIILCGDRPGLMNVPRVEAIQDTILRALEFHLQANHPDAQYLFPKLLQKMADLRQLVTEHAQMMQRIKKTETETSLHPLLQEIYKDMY
Protocol: ATG_TRANS is a cell-based, multiplexed-readout assay that uses HepG2, a human liver cell line, with measurements taken at 24 hours after chemical dosing in a 24-well plate.ATG_PPARd_TRANS is one of 30 assay component(s) measured or calculated from the ATG_TRANS assay. It is designed to make measurements of mRNA induction, a form of inducible reporter, as detected with fluorescence intensity signals by Reverse transcription polymerase chain reaction (RT-PCR) and Capillary electrophoresis technology.Data from the assay component ATG_PPARd_TRANS was analyzed into 1 assay endpoint. This assay endpoint, ATG_PPARd_TRANS, was analyzed in the positive analysis fitting direction relative to DMSO as the negative control and baseline of activity. Using a type of inducible reporter, measures of mRNA for gain-of-signal activity can be used to understand the reporter gene at the transcription factor-level as they relate to the gene PPARD. Furthermore, this assay endpoint can be referred to as a primary readout, because this assay has produced multiple assay endpoints where this one serves a reporter gene function. To generalize the intended target to other relatable targets, this assay endpoint is annotated to the nuclear receptor intended target family, where the subfamily is non-steroidal.
Human liver HepG2 cells are transiently transfected with multiple reporter transcription units (MRTUs) in 6-well plates using FuGene 6 reagent (Roche; 3 ml FuGene/1 mg DNA). The MRTU constructs are regulated by a cis-regulating element (promoter). […] A major difference between the CIS and TRANS system is that in CIS activities of endogenous TFs are measured, whereas the TRANS assay evaluates changes in activities of exogenous, chimeric NR-Gal4 proteins. […] At the end of 24 hour incubation, total RNA was isolated using TriZol reagent (Invitrogen). The isolated RNA is then reverse-transcribed using oligo(dT) primer and Mo-MLV reverse transcriptase (Invitrogen) with DNAse I (Ambion) treatment for 30 min. The one-tenth of the produced cDNA was amplified by PCR using Taq DNA polymerase (Invitrogen) and two reporter sequence-specific primers. The PCR products were fluorescently labeled by primer extension with 6-arboxyfluorescein (6-FAM) 5'-labeled reporter sequence-specific primer (2 min at 95 C, 20 s at 68 C and 10 min at 72 C) and these products were digested with 5U of HpaI (New England Biolabs) for 2h at 37 C. The fragments were purified using Qiaquick PCR columns (Qiagen), analyzed on an ABI 3130xL genetic analyzer (Applied Biosystems) with peak positions identified by using a set of X-rhodamine (ROX)-labeled MapMarker1000 molecular weight standards (BioVentures). The raw capillary electrophoresis data was processed using Attagraph software (Attagene).

| Structure (SMILES) | outcome | AC50 |
| --- | --- | --- |
| c1ccc(-c2nc3ccccc3[nH]2)cc1 | inactive | – |
| CC=CC(=O)OCC(C)C | inactive | – |
| [Cl][Eu]([Cl])[Cl] | inactive | – |
| CCC(C)c1ccccc1 (stereo not given) | inactive | – |
| CCCCC(CC)COC(=O)/C=C/c1ccc(OC)cc1 (stereo not given) | inactive | – |
| CCOC(=O)[C@H](O)[C@@H](O)C(=O)OCC | inactive | – |
| Cn1cccc1 | inactive | – |
| Nc1ccc(Cl)c(N)c1 | inactive | – |
| CC(Cl)COP(=O)(OCC(C)Cl)OCC(C)Cl (stereo not given) | inactive | – |
| CC(C)COC(=O)CC(C(=O)OCC(C)C)S(=O)(=O)O (stereo not given) | inactive | – |
| CC12CCC(CC1)C(C)(C)O2 | inactive | – |
| CCN(CC)c1cccc(C)c1 | inactive | – |
| CC=C(C)C(C)=O | inactive | – |
| CC1=CC(C)C(C=O)CC1 (stereo not given) | inactive | – |
| COC(=O)[C@H](Cc1ccccc1)NC(=O)[C@@H](N)CC(=O)O (H-Asp-Phe-OMe) | inactive | – |
| CC1(C)CCC[C@]2(C)[C@H]3CC(=O)O[C@]3(C)CC[C@@H]12 | inactive | – |
| CC1(C)C(=O)N(CO)C(=O)N1CO | inactive | – |
| O=C(OCCc1ccccc1)c1ccccc1 | inactive | – |
| CC(C)(CO)COC(=O)C(C)(C)CO | inactive | – |
| C=C(C)C1CC=C(C)C(OC(C)=O)C1 (stereo not given) | inactive | – |

| Structure (SMILES) | outcome | AC50 |
| --- | --- | --- |
| CCN1CN(CC)CN(CC)C1 | inactive | – |
| CC(C)c1ccc2ncccc2c1 | inactive | – |
| CC(C)[N+](C)(CCOC(=O)C1c2ccccc2Oc2ccccc21)C(C)C | inactive | – |
| CC(CC=O)CC(C)(C)C (stereo not given) | inactive | – |
| Oc1ccc(/C=C/c2cc(O)cc(O)c2)cc1 | inactive | – |
| CCc1occc(=O)c1O | inactive | – |
| Cc1ccccc1CCO | inactive | – |
| O=C1CCCCCCCCCCC1 | inactive | – |
| CCCCCCCCCCCC(=O)N(C)CC(=O)O | – | 35.2 µM (active) |
| CC1CC(=O)CC(C)(C)C1 (stereo not given) | inactive | – |
| CC(c1cc(C(C)(C)C)cc(C(C)(C)C)c1O)c1cc(C(C)(C)C)cc(C(C)(C)C)c1O | inactive | – |
| CCCCCCCCCC(C)=O | inactive | – |
| CCC[Si](OC)(OC)OC | inactive | – |
| CCCCOC(=O)CCC(C)=O | inactive | – |
| C/C=C/C=C/CCCCCCCO | – | 27.2 µM (active) |
| CC1CCC(C(C)(C)S)C(=O)C1 (stereo not given) | inactive | – |
| CCCCCCCCCCCCc1ccc(O)cc1 | inactive | – |
| CC(C)=CCl | inactive | – |
| Oc1ccccc1Cc1ccccc1O | inactive | – |
| CC(C)=NNC(N)=S | inactive | – |

From PubChem BioAssay (EPA / NIEHS)
